Compounds with a hit are over-represented: about 1.5% of the library has one in this group of screens.
HUVEC tox TNFa – cytotoxicity in TNFa-stimulated HUVEC, primary screen, cytotoxicity control for VCAM1 expression modulator project, imaging, Hoechst nuclei count | HUVEC TNFalpha-stimulated, Hoechst cell count | cell count reduction, % at 2 µM | 93,000 compounds, 0.17% hits | AID 848, 2007;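 active = cell count reduction exceeding the screen mean by over 5 SD, scaled to untreated wells per plate, cut at about 78% in these data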;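 note: cells counted after 24 h of TNF alpha exposure following the 1 h pretreatment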
VCAM1 TNFa inh – inhibitors of TNFa-induced VCAM1 expression, primary screen, imaging, HUVEC, TNFa stimulus, immunofluorescence | HUVEC TNFa-induced VCAM-1 immunofluorescence, high-content imaging | inhibition, % at 2 µM | 95,000 compounds, 0.48% hits | AID 802, 2007;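 active = inhibition above the batch mean plus 3 SD, with images confirmed as a hit by eye, cut at about 37% in these data; inconclusive = inhibition above that limit but hit not confirmed in images; inactive = inhibition not above that limit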;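 note: 0% = TNF-stimulated DMSO wells and 100% = unstimulated control wells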
IL1B NFkB inh – inhibitors of IL-1B driven NFkB p65 nuclear import, primary screen, imaging, HUVEC, IL-1B stimulus, high-content imaging | HUVEC IL-1B NFkB p65 nuclear translocation imaging | inhibition, % at 2 µM | 94,000 compounds, 0.43% hits | AID 796, 2007;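 active = inhibition above about 30% together with a positive call from visual inspection of the well image, limit read from the data; inconclusive = inhibition above a set limit but visual check negative; inactive = inhibition not above a set limit, visual check negative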;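 note: nuclear over cytoplasmic p65 intensity ratio measured by imaging; 0% = IL-1B stimulated DMSO wells and 100% = unstimulated DMSO wells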
HUVEC tox IL1B – cytotoxicity in IL-1B stimulated HUVEC, primary screen, cytotoxicity control for IL-1B NFkB translocation project, imaging, Hoechst nuclear count, IL-1B stimulus; 94,000 compounds, 0.41% hits; cell count reduction, % at 2 µM; HUVEC cell count loss;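 active = cell count reduction more than 3 SD above the screen-wide mean, cut at about 70% in these data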;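 note: normalized per plate to untreated control cells as the no-loss baseline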
IL1B NFkB pot – enhancers of NFkB p65 translocation in HUVEC – imaging, IL-1B stimulus, high-content imaging, primary screen. 94,000 compounds, 0.3% hits. activation, % at 2 µM. HUVEC IL-1B NFkB p65 nuclear translocation imaging;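 active = activation above 40%, about the mean plus 3 SD, also judged a hit on visual image review; inconclusive = activation above 40% but not a hit on visual review; inactive = activation not above 40% and no visual hit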;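 note: percent activation is computed from the nuclear over cytoplasmic p65 intensity ratio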
* hit, by the source's call; ? = inconclusive; · = no result given.

SMILES | HUVEC tox TNFa | VCAM1 TNFa inh | IL1B NFkB inh | HUVEC tox IL1B | IL1B NFkB pot
O=C(Nc1ccccn1)NC12CC3CC(CC(C3)C1)C2 | -12.6 | -7.5 | -20.3 | -23.0 | 20.3
O=C(NCCc1csc(-c2cccnc2)n1)c1ccccc1 | -22.8 | 3.9 | -10.9 | -11.6 | 10.9
CC(C)C(=O)Nc1ccc(NC(=O)c2ccccc2Cl)nc1 | 83.1* | 31.4 | 9.8 | -10.5 | -9.8
COc1ccc(OC)c(NS(=O)(=O)c2ccc(N3CCCC3=O)cc2)c1 | 63.6 | 40.9* | · | · | ·
Cc1nnc(C)c2c(C)n(C(C)c3ccccc3)c(C)c12 (stereo not drawn) | 0.0 | -8.5 | -8.1 | 8.9 | 8.1
CCOC(=O)c1c(NC(=O)CSc2nnc(-c3ccncc3)n2Cc2ccco2)sc(C(C)=O)c1C | -4.6 | 2.2 | 38.2* | 0.8 | -38.2
Cc1nc(Cl)sc1C(=O)O | -14.8 | 17.4 | -4.7 | -15.8 | 4.7
COC(=O)c1sccc1NC(=O)c1sccc1C | -18.8 | -6.6 | 15.9 | 94.1* | -15.9
Cc1ccc(C)c(N(C)C(=O)COc2cc(=O)n(C)c3ccccc23)c1 | -25.4 | 15.2 | -4.3 | -2.4 | 4.3
O=C(CSc1nnc(COc2ccccc2)o1)N1CCN(c2ccccc2)CC1 | -0.4 | -10.2 | -24.0 | -8.7 | 24.0
Cc1ccc(OCC(=O)n2cnnc2N)c(C)c1 | -2.6 | -5.1 | -11.1 | -88.5 | 11.1
CCn1c(SCC(=O)c2ccccc2)nnc1-c1cnccn1 | · | 12.9 | 2.1 | -0.3 | -2.1
COc1ccc(C(C)n2c(C)c3c(C)nnc(C)c3c2C)cc1 (stereo not drawn) | 12.2 | -20.8 | 41.3* | -19.9 | -41.3
CC(C)CC(OC(=O)c1cccs1)C(=O)NCC1CCCO1 (stereo not drawn) | -28.6 | 20.2 | 4.6 | 14.3 | -4.6
CCNC(=O)CCn1nc(-c2ccc(Cl)cc2)c2ccccc2c1=O | 96.1* | 83.9* | -1.3 | 15.5 | 1.3
COc1ccc(Nc2nc(N3CCCC3)nc3ccccc23)c(OC)c1 | 5.9 | 93.9* | 0.7 | -1.0 | -0.7
C=CCSc1nc2ccccc2n1C(=O)/C=C/c1cc(OC)c(OC)c(OC)c1 | 9.6 | 92.3* | 13.8 | -2.0 | -13.8
O=C(O)CCN1C(=O)C2CCCCC2C1=O (stereo not drawn) | -2.8 | -8.2 | -7.5 | 8.9 | 7.5
Cc1n[nH]c(=O)nc1NCCc1ccccc1 | -22.9 | -8.8 | -4.5 | -1.9 | 4.5
CCC(C)(CC(=O)N(C)CCC#N)c1ccccc1 (stereo not drawn) | -14.8 | 10.4 | 25.9 | 83.7* | -25.9
COc1ccccc1C(c1nnnn1C(C)(C)C)N1CCCc2ccccc21 (stereo not drawn) | -4.7 | 23.5 | -8.4 | -12.2 | 8.4
CCOc1ccc(CNC(=O)C2CCN(S(=O)(=O)CC)CC2)cc1OC | 7.5 | 20.4 | -23.9 | 93.9* | 23.9
CCOC(=O)C1C(=O)C(C(C)=O)C(=O)CC1CC(C)SCC (stereo not drawn) | -39.2 | 5.2 | 8.4 | 1.0 | -8.4
Brc1ccccc1-c1nnc2sc(Cc3ccccc3)nn12 | -6.7 | 13.6 | -59.1 | -20.2 | 59.1*
O=C1c2oc3ccccc3c(=O)c2C(c2cccnc2)N1Cc1ccco1 (stereo not drawn) | -26.0 | -6.9 | -1.4 | -1.1 | 1.4
SMILES | HUVEC tox TNFa | VCAM1 TNFa inh | IL1B NFkB inh | HUVEC tox IL1B | IL1B NFkB pot
COc1ccc(CCNS(=O)(=O)c2ccc(N3CCCC3=O)cc2)cc1 | -30.7 | -27.3 | 0.6 | -33.3 | -0.6
Cc1cccn2cc(CNC(=O)c3ccco3)nc12 | -33.1 | 0.8 | -1.3 | -62.2 | 1.3
CCN(CC)c1ccc2c(c1)oc(=O)c1c(Cl)cc(=O)oc12 | -7.6 | -10.5 | 0.5 | 35.4 | -0.5
CC(C)N(CCc1ccncc1)C(=O)Nc1ccc(Cl)c(Cl)c1 | 14.7 | -38.5 | -43.1 | 6.8 | 43.1*
Cc1n[nH]c(=O)nc1NCc1ccccc1 | 76.8 | 88.9* | -7.0 | -21.8 | 7.0
CC(=O)c1coc2ccc(OCCN3CCCCC3)cc12 | -13.3 | -24.0 | -43.0 | -26.9 | 43.0*
O=C(CSc1nnc(-c2cccc(S(=O)(=O)N3CCOCC3)c2)n1C1CCCCCC1)NCc1ccccc1 | -40.4 | 11.9 | -18.2 | 1.3 | 18.2
O=C(c1ccccc1)c1cc(-c2ccccc2)on1 | -2.0 | 1.5 | 1.6 | -72.6 | -1.6
CN=c1sc2ccccc2n1CC(O)COc1ccccc1 (stereo not drawn) | 69.6 | 75.0* | -3.3 | -2.5 | 3.3
CCCS(=O)(=O)N1CCCC(C(=O)NCCCN2CCCC2=O)C1 (stereo not drawn) | -1.9 | -6.4 | -0.5 | -29.3 | 0.5
Cc1noc(-c2ccccc2OC(=O)c2ccccc2)n1 | -33.6 | 6.0 | -53.4 | 1.1 | 53.4*
CCNC(=O)CN(Cc1ccccc1)S(=O)(=O)c1ccccc1 | -2.6 | 5.3 | 35.5* | 10.0 | -35.5
COc1ccc(-c2cc3ccccc3oc2=O)cc1NC(=O)c1ccc([N+](=O)[O-])o1 | · | 73.7* | 23.2 | 4.8 | -20.5
COc1cccc(COc2nc3c(c(=O)n(C)c(=O)n3C)n2C)c1 | -13.1 | 6.3 | 37.9* | 12.4 | -37.9
Cc1c(C2OC(=O)C3(CCCCC3)C(=O)C2(C)C)c(=O)n(-c2ccccc2)n1C (stereo not drawn) | 10.6 | -7.9 | 1.0 | 12.7 | -1.0
Cn1cnc2c(N3CCCCC3)nccc21 | -10.7 | 9.9 | -3.5 | 92.9* | 3.5
COc1cc(N(C)C)c(NC(C)=O)cc1C(=O)O | -4.8 | 22.4 | -9.8 | 84.8* | 9.8
COc1ccc(S(=O)(=O)Nc2cc(OC)c(NC(=O)c3ccco3)cc2OC)cc1 | -26.7 | 6.2 | -43.1 | -14.4 | 43.1*
O=C(NCC1CCCO1)C1CCN(S(=O)(=O)c2cccc3cccnc23)CC1 (stereo not drawn) | -21.9 | 10.4 | -6.5 | -3.6 | 6.5
Cc1cccc(-n2nnnc2SCc2csc(-c3ccccc3)n2)c1 | 87.9* | 11.7 | -18.7 | -21.0 | 18.7
C[C@H](NC(=O)NC1CCCc2ccccc21)C(=O)O (stereo partly drawn) | 0.4 | 13.9 | 0.6 | 1.8 | -0.6
O=C(c1nc2nc(-c3ccc(Cl)cc3)cc(C(F)(F)F)n2n1)N1CCOCC1 | -34.7 | 9.8 | 31.3* | -25.9 | -31.3
O=C(C(Cc1ccccc1)n1cccc1)N1CCCCCC1 (stereo not drawn) | -28.7 | 6.2 | -4.4 | -38.3 | 4.4
O=[N+]([O-])c1ccc(/C=N/n2c(COc3ccccc3)n[nH]c2=S)cc1 | 53.3 | 42.9* | 3.0 | 3.9 | -3.0

Screening data from PubChem.
